# Screening results: PubChem, National Center for Advancing Translational Sciences (NCATS)
# TDP1 cell noCPT = qHTS for Inhibitors of human tyrosyl-DNA phosphodiesterase 1 (TDP1): qHTS in cells in absence of CPT; Potency, µM (titrated, usually from 46.2 µM), inactives show at the top dose activity change, negative = growth inhibition, hits mostly inhibitors; AID 686978, 2013; DT40 Tdp1-/- hTDP1 cells, no CPT, ATP luminescence, 48 h; 15% of 420,000 active; note: % is set by controls: 0 for no effect and ±100 for the full control effect; nearly all actives have a fitted effect of over 55% in size
#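 Chicken DT40 Tdp1-/- cells complemented with human TDP1, screened without camptothecin (DMSO vehicle only), 400 cells/well. Compounds pin-transferred, cells incubated at 37 °C for at least 48 hr. Growth read as ATP-dependent luminescence (CellTiter-Glo, 30 min at RT).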
# TDP1 cell CPT = qHTS for Inhibitors of human tyrosyl-DNA phosphodiesterase 1 (TDP1): qHTS in cells in presence of CPT; chicken DT40 Tdp1-/-;hTDP1 cells + 20 nM CPT, ATP luminescence, 48 h; Potency, µM (doses to about 46.2 µM), for the others: at the top dose activity change, negative = growth inhibition, actives largely listed as inhibitors; 12% of 420,000 active; note: % is set by controls: 0 for no effect and ±100 for the full control effect; nearly all actives have a fitted effect of over 55% in size
#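 Cell growth measured by CellTiter-Glo luminescence after a minimum 48 h, 37 C compound exposure with 20 nM CPT in Tdp1-knockout DT40 cells stably expressing hTDP1, seeded 400/well; qHTS titration format.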
# TDP1 block = qHTS Assay for Inhibitors of Tyrosyl-DNA Phosphodiesterase (TDP1) | AID 485290, 2010 | Potency, µM (titrated, usually from 130 µM), inactives show at the highest dose activity change, negative = inhibition, hits mostly inhibitors | 0.28% of 350,000 active | recombinant TDP1, AlphaScreen DNA substrate cleavage; note: % is set by controls: 0 for no effect and ±100 for the full control effect; nearly all actives have a fitted effect of over 40% in size
#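 Enzyme-compound mixtures sat 15 min at room temperature, followed by a 5 min reaction with 15 nM final substrate and 10 min with AlphaScreen beads. Recombinant human Tdp1 was used at 1 nM final.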
# ClpP mod = qHTS Assay for Activators of ClpP; 1.9% of 340,000 active; purified B. subtilis ClpP, FRET peptide cleavage, 20 min; Potency, µM (doses to about 57.5 µM), inactives show at the top dose activity change, negative = active; AID 651965, 2013; active = well fitted falling curve with a large enough effect; inconclusive = small, poorly fitted or top-dose-only effect; inactive = no such curve, though single readings can be large or run the other way; note: the source files actives as falling curves though it sought activators and does not explain the sign; nearly all actives have a fitted effect of over 65% in size
# Target sequence (P80244 whole entry, looked up): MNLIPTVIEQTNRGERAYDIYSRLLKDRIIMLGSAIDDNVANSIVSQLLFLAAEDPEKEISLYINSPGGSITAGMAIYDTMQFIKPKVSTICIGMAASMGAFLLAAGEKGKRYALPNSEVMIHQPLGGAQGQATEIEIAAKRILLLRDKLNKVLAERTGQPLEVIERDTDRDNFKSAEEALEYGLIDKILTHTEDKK
#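 Purified B. subtilis ClpP, 10 microg/mL final in Tris/HCl pH8 with KCl, BSA, glycerol and Tween-20, cleaved an Abz/nitrotyrosine-quenched decapeptide. Fluorescence (ex 320, em 430) was read at 0 and 20 min at room temperature. Delta was normalized to 5.8 microM ADEP and DMSO/no-enzyme controls.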
# * hit, by the source's call; ? = inconclusive; · = not tested or not shown; [ ] = dose if it differs, or a comment. Compounds with a hit are over-represented: about 17% of the library has one in this group of screens. Unless noted, calls come from the whole dose curve; as a rule, active = well fitted curve in the direction sought with a large enough effect; inconclusive = small, poorly fitted or top-dose-only effect, or another doubt; inactive = no such curve, though single readings can be large; an effect the other way counts as inactive or inconclusive. Potency is the fitted concentration of half-maximal effect.
SMILES,TDP1 cell noCPT,TDP1 cell CPT,TDP1 block,ClpP mod
COc1cccc(N2CCN(C(=O)c3ccc(CSc4nc5ccncc5[nH]4)cc3)CC2)c1,18µM*,18µM*,3%,2%
CCCn1c2c(c(=N)c3c1CCC3)CCCC2,5.2µM*,9.2µM*,3%,-2%
CCOc1ccccc1C(=O)N(Cc1cc(OC)c(OC)c(OC)c1)C1CCS(=O)(=O)C1 (centres undefined),0%,-16%,4%,0%
C=C(C)Cc1c(C)c(C#N)c2[nH]c3ccccc3n2c1=O,?,3%,·,·
Cc1nc(SCC(=O)Nc2ccccc2)c2oc3ccccc3c2n1,-30%,-5%,-5%,1%
CC1(C(=O)Nc2ccc3c(c2)OCCO3)CCN1C(=O)c1ccco1 (centres undefined),-11%,-42%,·,1%
O=C(/C=C/c1ccc(F)cc1)N1CCCN(C(=O)/C=C/c2ccc(F)cc2)CC1,?,16µM*,-4%,2%
COc1ccc(C2=C(C=C(C#N)C#N)C(c3ccccc3C)c3ccccc3O2)cc1OC (centres undefined),21µM*,?,8%,-4%
COC(=O)N/N=C/c1cc(Br)ccc1O,-14%,-1%,0%,·
COc1cccc(-c2nc(CS(=O)(=O)CC(=O)NCCc3ccc(OC)cc3OC)c(C)o2)c1,23µM*,18µM*,5%,-14%
N[C@@H](Cc1cc(I)c(Oc2ccc(O)cc2)c(I)c1)C(=O)O,?,1%,6%,·
CC(C)(C)C(=O)c1c(N)[nH]c(C(=O)c2ccccc2)c1-c1c(F)cccc1F,21µM*,?,·,-4%
CCOc1ccc(CCNC(=O)CCc2cn(Cc3ccc(C)cc3)c3ccccc23)cc1,12µM*,?,5%,?
Cc1cc2c(SCC(=O)NC3CCCC3)ncnc2s1,-20%,-5%,·,·
COc1ccc(C(=O)C2CCCN(C(=O)c3csc(C(C)=O)c3)C2)c(C)c1 (centres undefined),-18%,?,3%,-1%
CCc1c(C#N)c(SCc2c(C)noc2C)nc2c1C(=O)CC(C)(C)C2,?,26µM*,4%,-1%
CCC1(C)Cc2ccccc2-c2nc(NCCO)[nH]c(=O)c21 (centres undefined),?,?,6%,-1%
Cc1nc2scc(C)n2c(=O)c1S(=O)(=O)NCCc1ccccc1,?,?,0%,3%
CN(C)CCNC(=O)c1ccc(-c2cnn(C)c2)c2ccoc12,-18%,4%,·,4%
OCCNCC(O)CN1c2ccccc2Sc2ccccc21 (centres undefined),?,?,·,0%
CCCCN(CCCC)CCNC(=O)c1cc(=O)[nH]c2ccc(S(=O)(=O)N3CCCCCC3)cc12,16µM*,?,0%,-5%
Cc1ccsc1CNC1C2CC3CC(C2)CC1C3 (centres undefined),-2%,-3%,7%,22µM*
COc1ccc(S(=O)(=O)N2CCN(c3nn(C)c(=O)n(C)c3=O)CC2)cc1,16µM*,?,0%,-1%
Cc1ccn2c(Nc3ccccc3C)c(-c3ccc(N4CCOCC4)cc3)nc2c1,?,18µM*,12%,4%
O=C(COC(=O)c1cc([N+](=O)[O-])ccc1N1CCOCC1)NCCc1ccccc1,-15%,7%,1%,-3%
SMILES,TDP1 cell noCPT,TDP1 cell CPT,TDP1 block,ClpP mod
NC(C(=O)N[C@@H]1C(=O)N2C(C(=O)O)=C(Cl)CS[C@H]12)c1ccccc1 (some centres undefined),·,·,-6%[56.1 µM],·
O=C(NCc1ccc2c(c1)OCO2)C(=O)NCC1OCCCN1S(=O)(=O)c1ccccc1 (centres undefined),-25%,-3%,·,0%
C[C@H]1COC(=O)CCCC/C=C\C[C@H](CC(=O)N(CCO)Cc2ccccc2)C(=O)N1,?,?,1%,1%
CCCCNC(=O)CSc1nc2ccc(Nc3nc(N4CCOCC4)nc(N4CCOCC4)n3)cc2s1,9.2µM*,18µM*,2%,1%
COC(=O)CSc1nc2ccc(NC(=O)c3ccccc3C(=O)N3CCOCC3)cc2s1,-14%,-2%,0%,-4%
Cc1ccc(OCC(=O)NC(=S)Nc2ccc(Br)cn2)cc1C,-1%,9%,4%,·
CC(=O)Nc1ccc(S(=O)(=O)N(Cc2ccccc2)Cc2ccccc2)cc1,16µM*,?,6%[2.28 µM],3%
CNC(=O)/C(C#N)=C/c1c(N(Cc2ccccc2)Cc2ccccc2)nc2ccccn2c1=O,16µM*,16µM*,3%,1%
O=C(NC12CC3CC(CC(C3)C1)C2)c1cc2nc(-c3ccco3)cc(C(F)(F)F)n2n1,26µM*,21µM*,0%,?
CN1CCN(NC(=O)/C=C/c2cccc(Cl)c2)CC1,17%,4%,2%,0%
NS(=O)(=O)c1ccc(Nc2nc3ccccc3nc2NS(=O)(=O)c2cccc([N+](=O)[O-])c2)cc1,11%,21%,6%,-2%
O=c1c(-c2cccs2)nc2cncnc2n1C1CC1,-15%,0%,·,·
O=C(c1ccco1)N1CCN(CCCCOc2cccc3ccccc23)CC1,?,18µM*,8%,1%
C=C(C)COc1ccc(-c2[nH]ncc2Oc2ccccc2OCC)c(O)c1,-23%,?,4%,-4%
COc1ccc(C(=O)CN2CCN(S(=O)(=O)c3ccc(C(C)C)cc3)CC2)cc1,?,?,10%,-2%
CCC(c1nnnn1Cc1ccccc1)N1CCN(C/C=C/c2ccccc2)CC1 (centres undefined),15µM*,?,·,0%
O=C(Nc1ccc(N2CCN(C(=O)c3ccco3)CC2)cc1)c1ccc(F)cc1,21µM*,?,2%,-3%
Cc1ccc(S(=O)(=O)c2nnn3c2nc(NCc2ccccc2)c2sccc23)cc1,?,?,5%,20µM*
O=[N+]([O-])/C(=C\Nc1ccccc1Cl)S(=O)(=O)c1ccccc1,·,·,-7%,·
CCCCCCCCNCCS(=O)(=O)NCc1ccccc1OC,-87%,-93%,·,1%
O=C1c2cccc3cccc(c23)C(=O)N1c1cccnc1,-30%,2%,1%,16µM*
Nc1nnc(CSCc2cccc(Br)c2)s1,-18%,-16%,6%,·
O=c1c(-c2ccc(F)c(F)c2)nc2cncnc2n1C1CC1,16%,-2%,·,·
CCOC(=O)[C@H]1[C@H]2COc3ccc(Br)cc3[C@@H]2N2C(=O)CN(Cc3ccc(F)cc3)C(=O)[C@@]12C,21µM*,?,1%,-1%
